Assay outcomes: PubChem BioAssay, Broad Institute
Not all results are given here.
aSyn UTR act: Activators via SNCA 5'UTR binding, MLPCN | alpha-synuclein 5'UTR reporter, activators screen | activity score, % (tested at 7.5 µM), hits read low | 300,000 tested, 7.1% active; in the data active = activity score below about -60%
Numbers stand for hits; 0 = inactive.

SMILES	aSyn UTR act
COc1cc(C(=O)O/N=C(\N)Cc2ccc([N+](=O)[O-])cc2)cc(OC)c1OC	0
COc1cc(C)ccc1OCc1cc(C(=O)N2CCC(c3ccc(F)cc3)C2)no1 (stereo unspecified)	-175.5
Cc1csc2nc(NC(=O)c3ccccc3)sc(=O)c12	-97
CN(C)CCN(C(=O)c1cc(Cl)sc1Cl)c1nc2ccc(F)cc2s1	-94
COc1ccccc1Oc1nnnn1-c1ccc(C(N)=O)cc1	-71.0
COc1ccc(NC(=O)CC2CC3CCC2C3)cn1 (stereo unspecified)	-68
c1ccc2nc(-c3nc4ccccc4[nH]3)ccc2c1	0
COc1ccc(C(=O)OCc2csc(C)n2)c(O)c1	-180
CCC(=O)NC(c1ccc(C)cc1)c1cc([N+](=O)[O-])c2cccnc2c1O (stereo unspecified)	0
COc1ccc(Nc2nc(-c3ccc4c(c3)NC(=O)CO4)cs2)cc1	-109.6
CN(C)/C=C1\Oc2ccc3ccccc3c2C1=O	-116.1
O=C(O)c1ccc(N/N=C/c2cccc(C(F)(F)F)c2)cc1	-99
CCN1C(=O)N/C(=C/c2cc(C)n(Cc3ccccc3)c2C)C1=O	-63
CN(C)c1ccc(C(=O)/C=C/c2cccnc2)cc1	-167
Cc1ccc(CNc2ccc3c(c2)ncn3C(C)C)cc1	-144
CCOC(=O)c1cnc2c(ccc3ccccc32)c1NCCCN(C)C	-358
O=C(Nc1ccc(CN2CCCCC2)cc1)c1cccc(Br)c1	-72
O=C(Cc1ccc(Br)cc1)c1ccc(O)cc1O	-121
COc1ccc(N=C2NC(=O)/C(=C/c3ccco3)S2)cc1	-127
O=C(Cn1ncc(N2CCOCC2)c(Cl)c1=O)c1ccc(Cl)cc1	-105
O=C(N/N=C/c1cc2c3c(c1O)CCCN3CCC2)c1ccccc1O	0
CCCCC(=O)Nc1cccc(-c2cn3ccsc3n2)c1	-78
C=CCn1c(C)cc(C(=O)CSc2n[nH]c(N)n2)c1C	-79
COc1cc(NC(=O)c2cc3nc(C)cc(C)n3n2)c(OC)cc1Cl	-214
Nc1n[nH]c(N)c1N=Nc1ccc(Cl)cc1Cl	-74
SMILES	aSyn UTR act
O=C(Nc1nc(-c2cc(Cl)sc2Cl)cs1)c1ccccc1	-85
O=C(CC1Nc2ccccc2NC1=O)Nc1ccc2c(c1)OCO2 (stereo unspecified)	-108
Cc1cccc(NC(=O)C(=O)NCCCc2ccccc2)c1	-77
CC(=O)Nc1ccc(/C=N/Nc2nc3ccccc3[nH]2)cc1	-101
COCCn1c(C)cc(C(=O)CSc2ccc3ccccc3n2)c1C	-141
COc1cccc(/C=N/NC(=O)C(=O)Nc2ccccc2OC(F)(F)C(F)F)c1O	0
O=C(Nc1nc2c(s1)CN(Cc1ccccc1)CC2)C1CCCC1	-82
NC(=O)c1c(NC(=O)c2ccco2)sc2c1CCC2	-276.9
CC(C)(C)C(=O)Cn1ncc(N2CCCC2)c(Br)c1=O	-72
Cc1csc(NC(=O)c2ccco2)n1	-72
O=C(Nc1nc2ccccc2s1)c1cc2c(s1)-c1ccccc1OC2	-177
COc1cc2ccccc2cc1C(=O)Nc1ccc(Br)cn1	-175
CCC(c1nnnn1CCc1ccccc1)N(Cc1ccco1)Cc1cc2c(C)ccc(C)c2[nH]c1=O (stereo unspecified)	0
Cc1ccc(-c2cc3nc(C)cc(C)n3n2)cc1	-109
CCN(C(=O)c1ccccc1F)c1nc(-c2ccc(OC)cc2)cs1	-199
COC(=O)c1ccccc1NC(=O)c1noc2c1CCCC2	-78.7
Cc1csc(SCC(=O)Nc2ccc3c(c2)OCCO3)n1	-66.9
CCCCNC(=O)C1CCN(Cc2ccc(OCc3ccccc3)cc2)CC1	-218.9
Cc1ccc(C(=O)/C=C/Nc2ccc([N+](=O)[O-])cc2Br)cc1	-124.4
O=C(CSc1nccn1-c1ccccc1)c1ccc(Cl)cc1	-111.4
Cc1cc2cc(CCNC(=O)c3cccs3)c(=O)[nH]c2cc1C	-148.7
O=Nc1c2nc3ccccc3n(O)c-2c2ccccc12	-129
N#Cc1ccccc1CSc1nc2ccc(NC(=O)c3ccccc3C(=O)O)cc2s1	-87.4
O=C(CNS(=O)(=O)c1ccccc1)OCC(=O)c1ccc(OC(=O)c2ccccc2)cc1	-67
Cc1oc2c(c1C(=O)O)C(=O)c1ccccc1C2=O	-62.0
SMILES	aSyn UTR act
Cc1csc(NC(=O)Nc2ccc(Cl)cc2)n1	-115
O=C(CS(=O)(=O)c1ccccc1)N1CCc2ccccc21	-107
COCCn1c(C)cc(C(=O)CSc2nc3ccccc3c(=O)[nH]2)c1C	-152
[O-][n+]1c2cc(C(F)(F)F)ccc2c2n1CCN=C2c1ccc(Cl)cc1	-65.1
O=C(NC1CCCCC1)C(=S)NCCc1ccccc1	-62
NC1=NC2=C(CCCC2)C2(CCCCC2)S1	0
N=c1c2c(-c3ccccc3)c(-c3ccccc3)n(Cc3ccccc3)c2ncn1CCO	0
COc1ccc2cc3cc(C(=O)N4CC(C)CC(C)C4)oc3nc2c1 (stereo unspecified)	-125
